ssDAF-12 act: S. stercoralis DAF-12 nuclear receptor activators, primary screen, cell-based, luminescence, HEK293, GRIP1 co-expression, lit1-tk-luc | hit rate 1% among 370,000 | activation, % at 6.8 µM | AID 652126, 2013 | HEK293 ssDAF-12/GRIP1 lit1-tk-luc reporter; % of 3 µM dafachronic acid response;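 active means activation above the mean over all tested compounds plus 3 SD, cut at about 0.9% in these data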;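 further: 0% = DMSO-only wells and 100% = 3 µM delta7-dafachronic acid wells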
hcDAF12 agonist: H. contortus DAF-12 nuclear receptor activators, primary screen, cell-based, luminescence, HEK293, lit1-tk-luc reporter; hit rate 1.4% among 370,000; activation, % at 6.8 µM; HEK293 hcDAF-12 lit1-tk-luc reporter; 0% DMSO, 100% Δ7-dafachronic acid; AID 652067, 2013;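 active means activation above the mean of all tested compounds plus 3 SD, cut at about 5.5% in these data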;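 further: 100% = response to 3 µM Δ7-dafachronic acid high control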
DAX1 inh-1: DAX1 (NR0B1) inhibitors, primary screen, cell-based, HEK293, Gal4-DAX1, luciferase luminescence; Nuclear receptor subfamily 0 group B member 1 (Homo sapiens), P51843; HEK293 Gal4-DAX1 luciferase reporter; inhibition, % at 6.75 µM; hit rate 0.99% among 340,000;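 active means inhibition above the mean over all tested compounds plus 3 SD, cut at about 4.2% in these data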;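 further: 0% = DAX1-transfected cells with DMSO and 100% = empty-vector control cells with DMSO; inhibition shows as a rise in luminescence from relieved DAX1 repression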
hgDAF-12 ag: H. glycines DAF-12 receptor agonists, primary screen, cell-based, luminescence, HEK293, GAL4 fusion, UAS-luciferase | Nuclear hormone receptor DAF-12 (Heterodera glycines), GAL4 fusion | HEK293 GAL4-hgDAF12 UAS-luciferase reporter, agonist luminescence; normalized to butyrate control | activation, % at 6.8 µM | hit rate 1.8% among 370,000;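 active means activation above a cutoff set at the mean of all screened compounds plus 3 SD, cut at about 10% in these data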;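 further: 0% = DMSO wells and 100% = sodium butyrate wells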
AHR act: AHR activators, primary screen, cell-based, luminescence, luciferase reporter, human. AHR-responsive luciferase reporter cells. AID 2796, 2010. hit rate 2.5% among 320,000. activation, % at 5 µM; in the data active means activation above about 47%;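 further: 0% = vehicle wells and 100% = reference agonist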
Target sequence (P35869 whole entry, looked up): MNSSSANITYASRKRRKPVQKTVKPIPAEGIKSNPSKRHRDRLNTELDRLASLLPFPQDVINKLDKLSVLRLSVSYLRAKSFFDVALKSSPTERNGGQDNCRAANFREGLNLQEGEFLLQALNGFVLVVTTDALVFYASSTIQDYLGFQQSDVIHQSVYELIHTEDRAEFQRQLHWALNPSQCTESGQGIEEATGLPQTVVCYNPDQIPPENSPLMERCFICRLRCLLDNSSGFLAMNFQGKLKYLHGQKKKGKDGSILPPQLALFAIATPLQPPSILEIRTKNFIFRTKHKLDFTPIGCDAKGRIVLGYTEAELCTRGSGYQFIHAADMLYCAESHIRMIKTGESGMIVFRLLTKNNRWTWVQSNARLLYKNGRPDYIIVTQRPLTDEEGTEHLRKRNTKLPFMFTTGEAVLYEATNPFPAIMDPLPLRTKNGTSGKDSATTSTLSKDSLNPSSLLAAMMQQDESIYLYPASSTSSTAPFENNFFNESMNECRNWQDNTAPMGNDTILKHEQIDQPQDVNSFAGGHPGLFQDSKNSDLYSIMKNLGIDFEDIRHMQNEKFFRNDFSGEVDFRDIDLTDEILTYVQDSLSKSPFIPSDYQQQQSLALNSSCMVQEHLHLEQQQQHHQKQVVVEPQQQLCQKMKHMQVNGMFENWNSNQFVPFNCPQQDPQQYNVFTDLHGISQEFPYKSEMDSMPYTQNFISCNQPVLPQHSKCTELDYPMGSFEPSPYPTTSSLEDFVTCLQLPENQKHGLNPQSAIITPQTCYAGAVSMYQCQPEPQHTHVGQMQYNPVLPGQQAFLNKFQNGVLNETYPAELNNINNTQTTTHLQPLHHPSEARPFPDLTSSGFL
DAX1 inh-2: DAX1 (NR0B1) inhibitors on StAR promoter, primary screen, cell-based, luminescence, SF-1 (NR5A1), full-length DAX-1; HEK293T StAR-luciferase reporter, SF-1/DAX-1 repression relief; hit rate 1.1% among 370,000; inhibition, % at 6.8 µM;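 active means inhibition above the mean over all tested compounds plus 3 SD, cut at about 3.6% in these data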;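 further: 0% = DAX-1 cells with DMSO and 100% = cells lacking DAX-1 with DMSO; higher inhibition means more luminescence from relief of DAX-1 repression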
hgDAF12 conf: H. glycines DAF-12 receptor agonists, confirmation, cell-based, luminescence, HEK293, GAL4-LBD fusion. hit rate 80% among 3,300. activation, % at 6.8 µM. HEK293 GAL4-hgDAF12 luciferase reporter, agonist mode; percent of butyrate response. shares compounds with hgDAF-12 ag;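 active means mean activation over triplicate wells above the hit cutoff derived from the earlier primary screen, cut at about 11% in these data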;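 further: 0% = DMSO low control and 100% = 2 mM sodium butyrate high control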
LXRb DAF12 ctr: LXR agonists, Gal4 luciferase reporter, confirmation, counter-screen for hgDAF-12 agonist project, cell-based, luminescence, HEK293, H. glycines campaign; 24 h; 3,300 tested, under 10 active; AID 743051, 2013; shares compounds with hgDAF-12 ag; activation, % at 6.8 µM;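 active means mean activation of the triplicate above a set limit carried over from the primary screen, none filed active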
An asterisk follows results filed as active. In the library only some 5.7% were active in any assay of this set; here they are far more common.

Cc1ccc(C(=O)N/N=C/C2=Cc3ccccc3OC2C)cc1 (stereo not drawn) was read as ssDAF-12 act -2, hcDAF12 agonist -2, DAX1 inh-1 -1, hgDAF-12 ag 6, AHR act 8 and DAX1 inh-2 0.
CCC(C)C(NC(=O)C1CCC(C)CC1)C(=O)Nc1ccc(OC)cc1 (stereo not drawn) was read as ssDAF-12 act -1, hcDAF12 agonist -1, DAX1 inh-1 0, hgDAF-12 ag 0, AHR act -2 and DAX1 inh-2 0.
For Cc1ccc(C(=O)Nc2nnc(-c3ccco3)o2)cc1 the results were ssDAF-12 act 0, hcDAF12 agonist 5, DAX1 inh-1 -2, hgDAF-12 ag 14*, AHR act 9, DAX1 inh-2 3, hgDAF12 conf 10 and LXRb DAF12 ctr 0.
Screening COc1ccc2[nH]c3c(Cl)ncnc3c2c1 returned ssDAF-12 act -1, hcDAF12 agonist 1, DAX1 inh-1 -2, hgDAF-12 ag -3, AHR act 13 and DAX1 inh-2 0.
Screening CC(=O)N1CCC(=NNC(=O)c2cccs2)CC1 returned ssDAF-12 act 0, hcDAF12 agonist 5, DAX1 inh-1 5.3*, hgDAF-12 ag 14*, AHR act 21, DAX1 inh-2 4.0*, hgDAF12 conf 9 and LXRb DAF12 ctr 0.
`N#C/C(=C(/O)c1ccco1)c1nc2ccccc2[nH]1` gave ssDAF-12 act 1.2*, hcDAF12 agonist 1, DAX1 inh-1 5.0*, hgDAF-12 ag 22*, AHR act 24, DAX1 inh-2 3.9*, hgDAF12 conf 23* and LXRb DAF12 ctr 0.
`CNc1cccc(-c2cccc(O)c2)n1` gave ssDAF-12 act -1, hcDAF12 agonist 0, hgDAF-12 ag 17*, DAX1 inh-2 2, hgDAF12 conf 9 and LXRb DAF12 ctr 0.
Screening Cc1ccccc1S(=O)(=O)Nc1nc2ccccc2nc1N1CCc2ccccc2C1 returned ssDAF-12 act 0, hcDAF12 agonist 5, DAX1 inh-1 0, hgDAF-12 ag 14*, AHR act 46, DAX1 inh-2 2, hgDAF12 conf 10 and LXRb DAF12 ctr 0.
Screening Cc1ccc(CS(=O)(=O)c2cn(CC(=O)N3CCOCC3)c3ccccc23)cc1 returned ssDAF-12 act -1, hcDAF12 agonist 1, DAX1 inh-1 0, hgDAF-12 ag 1, AHR act 11 and DAX1 inh-2 0.
Cn1ccc2cc(OCc3ccccc3)ccc21 was read as ssDAF-12 act 1.4*, hcDAF12 agonist 4, DAX1 inh-1 3, hgDAF-12 ag 22*, DAX1 inh-2 4.2*, hgDAF12 conf 15* and LXRb DAF12 ctr 1.
For Cc1ccccc1Nc1nc2ccccc2s1 the results were ssDAF-12 act 0, hcDAF12 agonist 6.2*, DAX1 inh-1 6.2*, hgDAF-12 ag 17*, AHR act 21, DAX1 inh-2 2, hgDAF12 conf 18* and LXRb DAF12 ctr 1.
For COc1ccc(C(=O)N2CCCC(CCC(=O)NCc3ccccc3F)C2)c(OC)n1 (stereo not drawn) the results were ssDAF-12 act 0, hcDAF12 agonist -1, DAX1 inh-1 0, hgDAF-12 ag -1, AHR act 4 and DAX1 inh-2 0.
Cc1cc(/C=N/NC(=O)c2ccccc2F)c(C)n1-c1ccccc1 was read as ssDAF-12 act 1, hcDAF12 agonist 4, DAX1 inh-1 3, hgDAF-12 ag 14*, AHR act 12, DAX1 inh-2 3, hgDAF12 conf 17* and LXRb DAF12 ctr 1.
For CCNC(=O)N(C)[C@H]1C[C@H]2c3[nH]c4c(-c5ccccc5)cccc4c3CCN2C(=O)[C@H]1[C@H](C)O the results were ssDAF-12 act -1, hcDAF12 agonist 0, hgDAF-12 ag -3 and DAX1 inh-2 -1.
For O=C(Nc1ccc2ccccc2c1)c1cc(F)c(F)cc1Cl the results were ssDAF-12 act 0, hcDAF12 agonist 0, DAX1 inh-1 4, hgDAF-12 ag 10, AHR act -3 and DAX1 inh-2 3.
`C[C@H](CO)N1C[C@H](C)[C@@H](CN(C)S(=O)(=O)c2ccc3ccccc3c2)OCc2cnnn2CCCC1=O` gave ssDAF-12 act -2, hcDAF12 agonist -2, DAX1 inh-1 0, hgDAF-12 ag -2 and DAX1 inh-2 -1.
CC(=O)Nc1ccc(NC(=O)/C=C/c2ccc3c(c2)OCO3)cc1 was read as ssDAF-12 act -1, hcDAF12 agonist -1, DAX1 inh-1 1, hgDAF-12 ag 6, AHR act 1 and DAX1 inh-2 0.
Cc1cc(NC(=O)CN2CCCCC2)no1 was read as ssDAF-12 act 0, hcDAF12 agonist -1, DAX1 inh-1 1, hgDAF-12 ag 14*, AHR act 0, DAX1 inh-2 0, hgDAF12 conf 1 and LXRb DAF12 ctr 0.
CC(C)(C)NC(=O)C(c1cc2ccccc2o1)n1c(=O)c(-c2cc3ccccc3[nH]2)nc2ccccc21 (stereo not drawn) was read as ssDAF-12 act 0, hcDAF12 agonist 5, hgDAF-12 ag 4 and DAX1 inh-2 0.
Cc1cc(C)n(-c2nc3ccccc3c(=O)n2OCC(=O)OCc2ccccc2)n1 was read as ssDAF-12 act -1, hcDAF12 agonist 0, DAX1 inh-1 0, hgDAF-12 ag -4 and DAX1 inh-2 -1.
Screening CC(C)c1ccccc1OCC(=O)Nc1cc(S(=O)(=O)N2CCOCC2)ccc1N1CCCC1 returned ssDAF-12 act -2, hcDAF12 agonist -2, DAX1 inh-1 -2, hgDAF-12 ag -3, AHR act 1 and DAX1 inh-2 0.
Cc1ccc2nc(N3CCN(C(=O)c4ccc(F)cc4)CC3)c(C#N)cc2c1 was read as ssDAF-12 act -1, hcDAF12 agonist 1, DAX1 inh-1 0, hgDAF-12 ag -1, AHR act 11 and DAX1 inh-2 -1.
COc1cccc(-c2cc(C(=O)Nc3cccnc3)no2)c1 was read as ssDAF-12 act 0, hcDAF12 agonist 1, DAX1 inh-1 0, hgDAF-12 ag 15*, AHR act 12, DAX1 inh-2 1, hgDAF12 conf 21* and LXRb DAF12 ctr 0.
